Laboratory results from PubChem BioAssay (EPA / NIEHS).
Activity calls are given as the source filed them. How the source made its calls: active means hit-call score of the fitted dose curve at least 0.9, where 1 is the maximum; inactive means score below 0.9.

Legend:
Details in all cases: mRNA level, 48 h; actives raise or lower the signal
[1] = read-out: ABC Transporter (ABCB1), ABCB1 (gene 5243); assay: LTEA_HepaRG_ABCB1: Life Technologies and Expression Analysis (LTEA) Assay for ABC Transporter (ABCB1) using HepaRG (AID 2283460)
Outline: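 HepaRG cells exposed in duplicate for 48 h in serum-free induction medium to eight half-log concentrations up to 100 uM in 0.5% DMSO. ABCB1 mRNA quantified by qRT-PCR, normalised to ACTB, GAPDH and POLR2A; fitted bidirectionally versus DMSO.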

[2] = read-out: growth arrest and DNA damage 45 (GADD45B), GADD45B (gene 4616); assay: LTEA_HepaRG_GADD45B: Life Technologies and Expression Analysis (LTEA) Assay for growth arrest and DNA damage 45 (GADD45B) using HepaRG (AID 2283461)
Outline: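 Differentiated human HepaRG cells in serum-free induction medium exposed 48 h in duplicate to eight concentrations, top 100 uM, half-log steps, 0.5% DMSO. GADD45B mRNA by TaqMan qRT-PCR, normalized to ACTB, GAPDH, POLR2A; bidirectional fit versus DMSO.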

[3] = read-out: ABC Transporter (ABCC3), ABCC3 (gene 8714); assay: LTEA_HepaRG_ABCC3: Life Technologies and Expression Analysis (LTEA) Assay for ABC Transporter (ABCC3) using HepaRG (AID 2283462)
Outline: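 Differentiated human HepaRG cells exposed 48 h in serum-free induction medium, 0.5% DMSO vehicle, 8-point half-log series to 100 uM in duplicate. ABCC3 mRNA by qRT-PCR, normalised to ACTB, GAPDH, POLR2A; bidirectional fit vs DMSO.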

[4] = read-out: ABC Transporter (ABCB11), ABCB11 (gene 8647); assay: LTEA_HepaRG_ABCB11: Life Technologies and Expression Analysis (LTEA) Assay for ABC Transporter (ABCB11) using HepaRG (AID 2283463)
Outline: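 Differentiated human HepaRG cells in serum-free induction medium, dosed in duplicate for 48 h. Eight-point half-log series from 100 uM in 0.5% DMSO; ABCB11 mRNA by qRT-PCR, normalized to ACTB, GAPDH, POLR2A, fitted bidirectionally versus DMSO.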

[5] = read-out: ABC Transporter (ABCC2), ABCC2 (gene 1244); assay: LTEA_HepaRG_ABCC2: Life Technologies and Expression Analysis (LTEA) Assay for ABC Transporter (ABCC2) using HepaRG (AID 2283464)
Outline: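 Differentiated HepaRG cells in serum-free induction medium exposed 48 h to eight half-log concentrations up to 100 uM, 0.5% DMSO, in duplicate. ABCC2 mRNA measured by qRT-PCR (TaqMan, Fluidigm), normalized to ACTB, GAPDH and POLR2A. Fitted in both directions against DMSO.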

[6] = read-out: ATP-citrate lyase (ACLY), ACLY (gene 47); assay: LTEA_HepaRG_ACLY: Life Technologies and Expression Analysis (LTEA) Assay for ATP-citrate lyase (ACLY) using HepaRG (AID 2283466)
Outline: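 Differentiated HepaRG cells exposed 48 h in serum-free induction medium to eight half-log concentrations up to 100 uM in 0.5% DMSO, duplicates. Transcript measured by Fluidigm TaqMan qRT-PCR, normalized to ACTB, GAPDH, POLR2A; bidirectional fit versus DMSO.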

[7] = read-out: Peroxisomal acyl-coenzyme A oxidase 1 (ACOX1) gene, ACOX1 (gene 51); assay: LTEA_HepaRG_ACOX1: Life Technologies and Expression Analysis (LTEA) Assay for Peroxisomal acyl-coenzyme A oxidase 1 (ACOX1) gene using HepaRG (AID 2283467)
Outline: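 HepaRG cells, plated 48 h then switched to serum-free induction medium, were exposed in duplicate for 48 h to 8-point half-log concentrations up to 100 uM in 0.5% DMSO. ACOX1 mRNA was measured by qRT-PCR, normalized to ACTB/GAPDH/POLR2A, and fitted bidirectionally versus DMSO.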

[8] = read-out: Forkhead box O3 (FOXO3), FOXO3 (gene 2309); assay: LTEA_HepaRG_FOXO3: Life Technologies and Expression Analysis (LTEA) Assay for Forkhead box O3 (FOXO3) using HepaRG (AID 2283459)
Outline: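 Differentiated human HepaRG cells, 48 h post-plating, exposed in duplicate for 48 h in serum-free induction medium; 8-point half-log series from 100 uM in 0.5% DMSO. FOXO3 mRNA by TaqMan qRT-PCR, normalized to ACTB/GAPDH/POLR2A; bidirectional fit versus DMSO.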

[9] = read-out: Broad substrate specificity ATP-binding cassette transporter ABCG2 (Homo sapiens) (UniProt Q9UNQ0); assay: LTEA_HepaRG_ABCG2: Life Technologies and Expression Analysis (LTEA) Assay for ABC Transporter (ABCG2) using HepaRG (AID 2283465)
Outline: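 Differentiated HepaRG cells were exposed for 48 h in serum-free induction medium to 8 half-log concentrations, top 100 uM, in 0.5% DMSO. ABCG2 mRNA was measured by qRT-PCR, normalized to ACTB, GAPDH and POLR2A, with bidirectional fitting versus DMSO.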

Measured: AC50

Chain of Broad substrate specificity ATP-binding cassette transporter ABCG2 (Homo sapiens) (Q9UNQ0 whole entry, looked up): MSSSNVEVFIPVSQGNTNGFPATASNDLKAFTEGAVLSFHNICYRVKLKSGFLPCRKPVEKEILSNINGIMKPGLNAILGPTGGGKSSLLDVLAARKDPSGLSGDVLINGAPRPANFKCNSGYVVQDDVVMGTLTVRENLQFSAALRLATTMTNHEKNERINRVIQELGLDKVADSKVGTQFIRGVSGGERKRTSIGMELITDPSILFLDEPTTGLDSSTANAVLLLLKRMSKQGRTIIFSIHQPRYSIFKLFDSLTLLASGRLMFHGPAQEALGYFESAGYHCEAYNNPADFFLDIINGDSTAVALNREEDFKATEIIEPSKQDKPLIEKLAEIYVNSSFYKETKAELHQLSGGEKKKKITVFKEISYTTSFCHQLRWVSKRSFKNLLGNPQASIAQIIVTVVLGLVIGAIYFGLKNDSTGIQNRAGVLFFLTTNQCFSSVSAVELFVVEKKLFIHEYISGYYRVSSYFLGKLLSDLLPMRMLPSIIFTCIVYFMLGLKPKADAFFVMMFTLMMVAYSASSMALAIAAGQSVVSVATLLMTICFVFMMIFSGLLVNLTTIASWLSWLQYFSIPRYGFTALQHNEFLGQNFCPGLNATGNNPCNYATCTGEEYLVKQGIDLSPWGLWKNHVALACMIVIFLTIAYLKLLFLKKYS

COCCOCCOC
inactive: [2] | [3] | [5] | [6]
active: [1] 2.83 µM | [4] 0.922 µM | [7] 9.92 µM

CNC(=O)[C@H]1O[C@@H](n2cnc3c(NCc4cc(Cl)ccc4OCc4cc(C)no4)ncnc32)[C@H](O)[C@@H]1N
not listed: [3] | [9]
inactive: all other assays above

CC(=O)Oc1ccccc1C(=O)O
not listed: [3]
inactive: all other assays above

CCOC(=O)C(C)(C)Oc1ccc(Cl)cc1
not listed: [3] | [8]
inactive: all other assays above

CC1=C(/C=C/C(C)=C/C=C/C(C)=C/CO)C(C)(C)CCC1
active: [1] 52.2 µM | [5] 52.2 µM
not listed: [8] | [9]
inactive: all other assays above

Cc1c(C(=O)O)c(O)cc2c1C(=O)c1c(O)c([C@@H]3O[C@H](CO)[C@@H](O)[C@H](O)[C@H]3O)c(O)c(O)c1C2=O
not listed: [3]
inactive: all other assays above

Oc1ccc2c(c1)OC[C@@H](N1CCC(O)(c3ccc(F)cc3)CC1)[C@H]2O
not listed: [3] | [8]
inactive: all other assays above

CC(CO)OC(C)CO (configuration not stated) (tested in a mixture with another compound)
not listed: [8] | [9]
inactive: all other assays above

Cc1ccc(N(C)C)cc1
not listed: [3] | [8]
inactive: all other assays above

CC(C)(C)c1cc(O)c(C(C)(C)C)cc1O
inactive: [2] | [6]
active: [1] 90.3 µM | [3] 73.6 µM | [4] 72.7 µM | [5] 85.9 µM | [7] 77.3 µM

Cc1ccccc1Cl
not listed: [8] | [9]
inactive: all other assays above

C=CCc1ccc(O)c(OC)c1
not listed: [3] | [8]
inactive: all other assays above

COC(=O)c1ccc(O)cc1
not listed: [3] | [8] | [9]
inactive: all other assays above

CC(=O)OC/C=C(\C)CCC=C(C)C
not listed: [3]
inactive: all other assays above

CNCc1cc(F)ccc1Oc1ccc(Cl)c(Cl)c1
inactive: [1] | [3] | [4] | [6]
active: [2] 91.3 µM | [5] 75.6 µM | [7] 74.2 µM
